Test [1] can be described thus: Caspase-3/7 induction in HepG2 cells by small molecules, qHTS assay (AID 1346978). Further: nearly all actives have a fitted effect of over 15% in size. An outline of the steps: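 Wild-type HepG2 cells, 2,000/well, settled 5 hr at 37 C and 5% CO2, then compound-treated for 17 hr; caspase-3/7 activity read by luminescent Caspase-Glo 3/7 after 30 min at room temperature.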
The nature of test [2]: Caspase-3/7 induction in CHO-K1 cells by small molecules, qHTS cell viability counter screen (AID 1346979). Further: nearly all actives have a fitted effect of over 35% in size. Further: potency means the concentration at half of the fitted maximal effect. The essentials:
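Seeding: 1,500 CHO-K1 cells/well. Rest: 5hr, 37C. Treatment: compounds in DMSO, 16hr. Read: CellTiter-Fluor, 1hr, fluorescence.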

Test [3] is described as follows: Caspase-3/7 induction in CHO-K1 cells by small molecules, qHTS assay (AID 1346980). Further: nearly all actives have a fitted effect of over 15% in size. The essentials:
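Wild-type CHO-K1 cells exposed to compounds for 17hr at 37 C, 5% CO2. Caspase-3/7 activity then measured by Caspase-Glo 3/7 luminescence after 30min at room temperature.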

The target of test [4] is Nuclear receptor subfamily 1 group I member 2 (Homo sapiens) (UniProt O75469). In words: Human pregnane X receptor (PXR) small molecule agonists, qHTS assay (AID 1346982). Further: nearly all actives have a fitted effect of over 35% in size. Further: potency means the concentration at half of the fitted maximal effect. An outline of the steps: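 PXR-Luc HepG2 reporter cells (CYP3A4-driven luciferase) in 5% charcoal-stripped FBS medium, plated 5 h before compound addition, then treated 24 h at 37C. Luciferase read by ONE-Glo luminescence after 30 min at room temperature.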
Chain of Nuclear receptor subfamily 1 group I member 2 (Homo sapiens) (O75469 whole entry, looked up): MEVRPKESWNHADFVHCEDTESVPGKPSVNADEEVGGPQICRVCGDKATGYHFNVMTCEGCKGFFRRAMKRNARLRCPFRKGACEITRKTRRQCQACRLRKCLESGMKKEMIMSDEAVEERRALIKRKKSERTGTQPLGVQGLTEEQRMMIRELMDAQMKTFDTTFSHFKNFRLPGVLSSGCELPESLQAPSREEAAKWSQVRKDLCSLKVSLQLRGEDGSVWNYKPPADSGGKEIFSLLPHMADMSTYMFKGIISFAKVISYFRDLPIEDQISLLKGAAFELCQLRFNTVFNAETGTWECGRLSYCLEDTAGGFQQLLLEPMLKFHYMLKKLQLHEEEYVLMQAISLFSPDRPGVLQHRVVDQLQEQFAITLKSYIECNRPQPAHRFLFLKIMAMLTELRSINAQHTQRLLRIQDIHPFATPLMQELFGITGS

Test [5] has as its target Nuclear receptor subfamily 1 group I member 2 (Rattus norvegicus) (UniProt Q9R1A7). The test can be described thus: Rat pregnane X receptor (rPXR) activation by small molecules, qHTS assay (AID 1346983). Further: nearly all actives have a fitted effect of over 20% in size. Particulars: rPXR luciferase reporter cells, One-Glo luminescence, 24 h; stronger effect = higher value. The essentials:
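Cell-based rPXR activation assay: rPXR cells, 2,000 per well, rested 5hr at 37 C, then exposed to compounds in DMSO for 24 hr at 37 C. Luciferase activity read by One-Glo luminescence after 30 min at room temperature.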

Test [6] has as its target Nuclear receptor subfamily 1 group I member 2 (Homo sapiens) (UniProt O75469). The test can be described thus: CYP3A4 induction through human pregnane X receptor (PXR) by small molecules, qHTS assay (AID 1346984). Further: nearly all actives have a fitted effect of over 40% in size. An outline of the steps:
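DPX-2 HepG2 cells carrying a PXR response element and CYP3A4-promoter luciferase construct, treated with compounds 24 hr at 37C. Then P450-Glo CYP3A4 Luciferin-IPA substrate (3uM final) for 3 hr at 37C, One-Glo added, luminescence read.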

For test [7] the target is unchanged. In words: Human pregnane X receptor (PXR) activation by small molecules, qHTS assay (AID 1346985). Further: nearly all actives have a fitted effect of over 40% in size. Further: potency means the concentration at half of the fitted maximal effect. The essentials: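 DPX-2 cells (HepG2 co-transfected with a PXR response element and a CYP3A4-promoter luciferase construct) were seeded at 2,000 per well, rested 5 hr at 37C, then exposed to DMSO-dissolved compounds for 24 hr. Activation was read as luciferase luminescence.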

Test [8] concerns the target Acetylcholinesterase (Homo sapiens) (UniProt P22303). The test can be described thus: Acetylcholinesterase (AChE) small molecule antagonists: enzyme-based qHTS assay (AID 1347397; calls by dose curve; further: nearly all actives have a fitted effect of over 55% in size). Particulars: Potency: AChE enzyme activity inhibition. The essentials: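 Recombinant human AChE (50 mU/mL) preincubated with compound 30 min at room temperature; acetylthiocholine plus DTNB then added, and thiocholine formation read colorimetrically after 10 min at room temperature. DMSO served as vehicle control.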

For test [9] the target is unchanged. In words: Acetylcholinesterase (AChE) small molecule antagonists: fluorescence cell-based qHTS assay (AID 1347398; calls by dose curve; further: nearly all actives have a fitted effect of over 50% in size; further: potency means the concentration at half of the fitted maximal effect). Particulars: Potency: AChE activity. The essentials:
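SH-SY5Y cells (2000/well), attached overnight, incubated with compound 30 min at 37 C. Acetylthiocholine plus Thiolite Green then added for 40 min at room temperature. Thiocholine fluorescence (Ex/Em 490/520 nm) reports cellular AChE activity.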

Test [10] concerns the target Cytochrome P450 2D6 (Homo sapiens) (UniProt P10635). The test can be described thus: Cytochrome P450 Family 2 Subfamily D Member 6 (CYP2D6) small molecule antagonists: luciferase reporter qHTS assay (AID 1671196). Further: nearly all actives have a fitted effect of over 50% in size. Further: potency means the concentration at half of the fitted maximal effect. An outline of the steps: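 Cell-free P450-Glo system: CYP2D6 with proluciferin substrate was pre-incubated with compound for 10 min, then reacted with NADPH regeneration for 1 h at room temperature. Luciferin product was detected after 20 min, and data were reported as relative luminescence units.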

Test [11] has as its target Cytochrome P450 2C19 (Homo sapiens) (UniProt P33261). The test can be described thus: Cytochrome P450 Family 2 Subfamily C Member 19 (CYP2C19) small molecule antagonists: luciferase reporter qHTS assay (AID 1671197). Further: nearly all actives have a fitted effect of over 65% in size. Further: potency means the concentration at half of the fitted maximal effect. An outline of the steps:
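CYP2C19 P450-Glo, 1536-well qHTS. Cpd + enzyme/proluciferin substrate 10 min RT; + NADPH regen, 37C 1 h; stop with luciferin detection reagent, 20 min RT, luminescence (RLU). Pos ctrl ketoconazole.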

Test [12] deals with Cytochrome P450 2C9 (Homo sapiens) (UniProt P11712). The test can be described thus: Cytochrome P450 Family 2 Subfamily C Member 9 (CYP2C9) small molecule antagonists: luciferase reporter qHTS assay (AID 1671198). Further: nearly all actives have a fitted effect of over 50% in size. Further: potency means the concentration at half of the fitted maximal effect. An outline of the steps:
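P450-Glo proluciferin substrate with CYP2C9 enzyme; 10 min RT preincubation, then NADPH regeneration 1 h at 37C; luciferin detection reagent 20 min RT, luminescence in relative luminescence units.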

Test [13] has as its target Cytochrome P450 1A2 (Homo sapiens) (UniProt P05177). In words: Cytochrome P450 Family 1 Subfamily A Member 2 (CYP1A2) small molecule antagonists: luciferase reporter qHTS assay (AID 1671199). Further: nearly all actives have a fitted effect of over 50% in size. Further: potency means the concentration at half of the fitted maximal effect. The essentials:
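P450-Glo CYP1A2 enzyme–proluciferin substrate mix with compound 10 min at room temperature, then NADPH regeneration 1 h at room temperature. Luciferin detection reagent added, luminescence read after 20 min; furafylline positive control.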

The target of test [14] is Voltage-gated inwardly rectifying potassium channel KCNH2 (Homo sapiens) (UniProt Q12809). The test can be described thus: Human Ether-a-go-go-Related Gene (hERG) channel small molecule antagonists: fluorescence cell-based qHTS assay (AID 1671200). Further: nearly all actives have a fitted effect of over 50% in size. Further: potency means the concentration at half of the fitted maximal effect. An outline of the steps: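 First, 1000 cells per well are seeded and cultured overnight at 37 C. Next, FluxOR II dye is loaded for 1 h at room temperature, protected from light. After 10 more minutes, stimulus is added and fluorescence is read.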
Chain of Voltage-gated inwardly rectifying potassium channel KCNH2 (Homo sapiens) (Q12809 whole entry, looked up): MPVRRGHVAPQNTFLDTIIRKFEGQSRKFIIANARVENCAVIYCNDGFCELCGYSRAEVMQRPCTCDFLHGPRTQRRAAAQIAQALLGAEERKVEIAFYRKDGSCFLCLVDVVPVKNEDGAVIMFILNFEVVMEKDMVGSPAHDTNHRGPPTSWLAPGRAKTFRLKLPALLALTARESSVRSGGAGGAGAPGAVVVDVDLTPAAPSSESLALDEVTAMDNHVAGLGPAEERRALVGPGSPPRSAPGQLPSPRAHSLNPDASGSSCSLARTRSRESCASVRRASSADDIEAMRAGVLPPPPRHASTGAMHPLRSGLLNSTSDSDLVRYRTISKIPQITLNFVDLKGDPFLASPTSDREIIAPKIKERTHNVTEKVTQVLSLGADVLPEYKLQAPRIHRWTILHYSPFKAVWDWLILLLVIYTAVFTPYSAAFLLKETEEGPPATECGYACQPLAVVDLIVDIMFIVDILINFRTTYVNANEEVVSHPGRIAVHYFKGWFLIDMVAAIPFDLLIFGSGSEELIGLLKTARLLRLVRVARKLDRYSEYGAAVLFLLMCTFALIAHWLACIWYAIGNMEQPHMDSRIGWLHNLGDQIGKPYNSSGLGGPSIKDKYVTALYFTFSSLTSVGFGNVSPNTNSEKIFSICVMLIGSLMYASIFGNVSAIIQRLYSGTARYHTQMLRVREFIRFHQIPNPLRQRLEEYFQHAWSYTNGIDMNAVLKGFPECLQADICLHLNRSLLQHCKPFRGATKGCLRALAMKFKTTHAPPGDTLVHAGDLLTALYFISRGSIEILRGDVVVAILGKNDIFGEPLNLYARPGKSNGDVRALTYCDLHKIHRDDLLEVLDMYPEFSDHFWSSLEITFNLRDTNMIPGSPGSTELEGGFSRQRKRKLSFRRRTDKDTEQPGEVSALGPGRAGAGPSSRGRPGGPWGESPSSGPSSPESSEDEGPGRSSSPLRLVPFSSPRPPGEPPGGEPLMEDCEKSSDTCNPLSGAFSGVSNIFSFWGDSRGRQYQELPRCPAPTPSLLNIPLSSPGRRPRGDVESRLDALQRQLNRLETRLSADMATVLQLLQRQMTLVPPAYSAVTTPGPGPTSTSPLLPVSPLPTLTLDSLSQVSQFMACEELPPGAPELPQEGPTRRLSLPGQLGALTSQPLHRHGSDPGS

Test [15] has as its target Cytochrome P450 3A4 (Homo sapiens) (UniProt P08684). In words: Cytochrome P450 Family 3 Subfamily A Member 4 (CYP3A4) small molecule antagonists: luciferase reporter qHTS assay (AID 1671201). Further: nearly all actives have a fitted effect of over 50% in size. Further: potency means the concentration at half of the fitted maximal effect. The essentials: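 Enzyme and proluciferin substrate are mixed with test chemicals for 10 min, then NADPH regeneration system drives turnover for 1 h at room temperature. A detection reagent halts the reaction; luminescence after 20 min gives relative activity.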

The nature of test [16]: Caspase-3/7 induction in HepG2 cells by small molecules, qHTS cell viability counter screen (AID 1346981). Further: series mostly up to about 92 µM; nearly all actives have a fitted effect of over 30% in size. The essentials: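 Wild-type HepG2 cells, 2,000/well, settled 5 hr at 37 C, 5% CO2 before compound addition. Viability read by CellTiter-Fluor fluorescence, reagent added after 16 hr compound exposure, then 1 hr at 37C, in the same wells as the caspase read.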

Several values for one entry are separate records, joined by “and”; a condition that tells them apart may be missing. Equal entries are not always repeated. Results filed as inconclusive are left out. The source holds several records for some structures; these can differ, active in one and inactive in another. Activity calls are given as the source filed them. Unless noted, the call rests on the fitted dose curve; in most records, active means well fitted curve in the direction sought with a large enough effect in the repeat runs; inconclusive means weak or mixed curves; inactive means no such curve, though single readings can be large; an effect the other way counts as inactive or inconclusive.
On the % scale 0 is the no-effect control and ±100 the full control effect.

Chain of Acetylcholinesterase (Homo sapiens) (P22303 whole entry, looked up): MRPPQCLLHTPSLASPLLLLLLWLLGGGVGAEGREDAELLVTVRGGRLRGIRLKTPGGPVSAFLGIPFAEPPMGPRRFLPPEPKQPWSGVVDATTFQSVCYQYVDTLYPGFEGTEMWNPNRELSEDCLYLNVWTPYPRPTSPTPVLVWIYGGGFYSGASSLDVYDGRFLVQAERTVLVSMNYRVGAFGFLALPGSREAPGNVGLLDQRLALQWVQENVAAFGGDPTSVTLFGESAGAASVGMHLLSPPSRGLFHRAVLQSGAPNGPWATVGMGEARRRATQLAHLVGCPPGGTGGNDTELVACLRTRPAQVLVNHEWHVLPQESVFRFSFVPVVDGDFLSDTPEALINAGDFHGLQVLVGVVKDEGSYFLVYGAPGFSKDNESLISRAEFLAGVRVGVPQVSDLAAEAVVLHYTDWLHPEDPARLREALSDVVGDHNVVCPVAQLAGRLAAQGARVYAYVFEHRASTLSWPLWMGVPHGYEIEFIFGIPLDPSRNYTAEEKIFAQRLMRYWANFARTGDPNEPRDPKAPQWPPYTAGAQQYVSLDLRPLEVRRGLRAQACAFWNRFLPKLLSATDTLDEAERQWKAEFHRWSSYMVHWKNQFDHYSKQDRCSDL
Chain of Cytochrome P450 2C19 (Homo sapiens) (P33261 whole entry, looked up): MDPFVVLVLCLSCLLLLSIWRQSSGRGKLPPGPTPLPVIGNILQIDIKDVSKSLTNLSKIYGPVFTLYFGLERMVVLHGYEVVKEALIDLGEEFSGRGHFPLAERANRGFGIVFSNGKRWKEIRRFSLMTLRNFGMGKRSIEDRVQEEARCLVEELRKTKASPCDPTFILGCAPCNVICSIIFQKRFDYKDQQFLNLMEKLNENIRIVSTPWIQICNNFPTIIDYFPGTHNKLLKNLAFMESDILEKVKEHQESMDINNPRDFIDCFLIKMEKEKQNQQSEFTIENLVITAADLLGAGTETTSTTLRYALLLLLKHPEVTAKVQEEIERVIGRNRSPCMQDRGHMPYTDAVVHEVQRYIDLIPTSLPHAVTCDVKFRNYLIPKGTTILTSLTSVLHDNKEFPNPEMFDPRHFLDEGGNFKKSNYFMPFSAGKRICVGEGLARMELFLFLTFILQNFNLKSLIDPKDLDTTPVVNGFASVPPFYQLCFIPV
Chain of Cytochrome P450 3A4 (Homo sapiens) (P08684 whole entry, looked up): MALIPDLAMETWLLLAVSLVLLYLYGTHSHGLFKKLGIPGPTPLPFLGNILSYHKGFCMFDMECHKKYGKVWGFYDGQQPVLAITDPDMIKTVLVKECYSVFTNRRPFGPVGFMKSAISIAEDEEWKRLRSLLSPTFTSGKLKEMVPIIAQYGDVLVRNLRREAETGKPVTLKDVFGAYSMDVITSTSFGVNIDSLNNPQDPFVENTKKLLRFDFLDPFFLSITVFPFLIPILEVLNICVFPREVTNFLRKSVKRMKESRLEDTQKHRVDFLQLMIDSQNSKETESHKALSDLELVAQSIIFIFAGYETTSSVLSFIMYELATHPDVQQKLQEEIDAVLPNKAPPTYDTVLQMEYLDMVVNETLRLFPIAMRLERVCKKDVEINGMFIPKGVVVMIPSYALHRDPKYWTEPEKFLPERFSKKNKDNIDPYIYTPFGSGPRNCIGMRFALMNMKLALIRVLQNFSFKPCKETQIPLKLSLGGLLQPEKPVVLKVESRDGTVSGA
Chain of Cytochrome P450 1A2 (Homo sapiens) (P05177 whole entry, looked up): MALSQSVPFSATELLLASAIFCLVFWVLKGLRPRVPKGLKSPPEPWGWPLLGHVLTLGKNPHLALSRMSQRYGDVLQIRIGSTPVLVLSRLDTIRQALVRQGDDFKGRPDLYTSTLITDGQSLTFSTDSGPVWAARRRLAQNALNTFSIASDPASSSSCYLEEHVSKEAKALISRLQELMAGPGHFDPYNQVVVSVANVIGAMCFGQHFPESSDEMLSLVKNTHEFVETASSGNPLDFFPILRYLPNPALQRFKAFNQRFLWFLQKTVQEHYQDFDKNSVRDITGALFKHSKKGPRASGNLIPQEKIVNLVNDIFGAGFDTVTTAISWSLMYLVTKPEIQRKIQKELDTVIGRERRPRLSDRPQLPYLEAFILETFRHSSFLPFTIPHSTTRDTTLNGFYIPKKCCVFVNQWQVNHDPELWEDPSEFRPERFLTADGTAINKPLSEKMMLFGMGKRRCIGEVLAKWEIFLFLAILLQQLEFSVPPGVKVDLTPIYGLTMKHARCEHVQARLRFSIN
Chain of Nuclear receptor subfamily 1 group I member 2 (Rattus norvegicus) (Q9R1A7 whole entry, looked up): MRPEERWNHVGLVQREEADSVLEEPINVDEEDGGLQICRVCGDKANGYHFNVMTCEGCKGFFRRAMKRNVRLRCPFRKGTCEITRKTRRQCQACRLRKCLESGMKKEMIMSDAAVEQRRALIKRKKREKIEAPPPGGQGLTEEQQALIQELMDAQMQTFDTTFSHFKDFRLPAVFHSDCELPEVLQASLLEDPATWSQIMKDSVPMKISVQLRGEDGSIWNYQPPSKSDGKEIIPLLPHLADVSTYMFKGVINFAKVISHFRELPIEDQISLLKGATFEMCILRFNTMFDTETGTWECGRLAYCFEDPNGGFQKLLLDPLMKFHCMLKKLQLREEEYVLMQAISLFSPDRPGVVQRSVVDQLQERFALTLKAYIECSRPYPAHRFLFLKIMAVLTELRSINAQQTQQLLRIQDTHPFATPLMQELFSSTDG
Chain of Cytochrome P450 2C9 (Homo sapiens) (P11712 whole entry, looked up): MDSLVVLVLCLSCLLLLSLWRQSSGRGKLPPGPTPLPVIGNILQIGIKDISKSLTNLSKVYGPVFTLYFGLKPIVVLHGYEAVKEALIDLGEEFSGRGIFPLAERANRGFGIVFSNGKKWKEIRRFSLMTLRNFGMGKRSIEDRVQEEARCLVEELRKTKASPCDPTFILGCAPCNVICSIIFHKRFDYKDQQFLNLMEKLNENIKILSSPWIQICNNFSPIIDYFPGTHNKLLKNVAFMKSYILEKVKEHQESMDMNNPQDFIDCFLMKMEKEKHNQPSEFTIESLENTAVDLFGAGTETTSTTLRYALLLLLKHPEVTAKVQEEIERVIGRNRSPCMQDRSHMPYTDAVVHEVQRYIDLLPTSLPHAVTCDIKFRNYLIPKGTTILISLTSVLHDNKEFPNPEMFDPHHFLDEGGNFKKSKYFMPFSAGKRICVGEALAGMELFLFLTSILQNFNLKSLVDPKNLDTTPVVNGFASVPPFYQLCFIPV

As for `CCNc1nc(Cl)nc(NCC)n1`, the Potency result in test [1], in [2], in test [3], in test [4], in test [7] and in test [8] was “inactive” in each case. Moreover, the Potency entry in test [9], in test [10], in test [11], in test [12], in [14] and in test [15] was “inactive” each time. The max activation in test [5] was -2% (inactive). In addition, in test [6], the result was inactive. Further, the Potency in test [13] was 11.3 µM (active) and 12.6 µM (active).
For the compound `C[C@]12CCC(=O)C=C1CC[C@@H]1[C@@H]2CC[C@]2(C)C(=O)CC[C@@H]12`, the Potency entry in [1], in [3], in test [16], in test [7], in test [8] and in [9] was “inactive” throughout. The Potency entry in test [10], in [13], in test [14] and in test [15] was “inactive” throughout. Also, the Potency in test [2] was 23.9 µM (active) and inactive; in test [4], 53.5 µM (active) and inactive; in [11], 8.79 µM (active) and 39.9 µM (active) and 30.9 µM (active). Moreover, the max activation in test [5] was -1.07% (inactive). In test [6], the compound was classed as inactive.
With `CCCCCCCCCCCCOS(=O)(=O)O`, the Potency result in test [1], in [2], in test [3], in test [4], in test [7] and in [8] was “inactive” each time. The Potency result in [9], in test [10], in test [13], in test [14] and in test [15] was “inactive” each time. Further, in [6], the call was inactive. Further, the Potency in test [11] was 78.5 µM (active) and inactive; in test [12], 78.5 µM (active) and 71 µM (active) and inactive.
For `CC(=O)[O][Hg][c]1ccccc1`, the Potency result in [1], in [3], in test [4] and in test [8] was “inactive” throughout. Also, the Potency in test [2] was 762 nM (active) and 1.09 µM (active) and 1.88 µM (active); in test [7], 10 µM (active); in [9] it was 62.7 µM (active) and 56.4 µM (active); in [10] it was 353 nM (active) and 564 nM (active) and 1.74 µM (active); in test [11], 8.86 µM (active) and 8.94 µM (active) and 17.4 µM (active); in test [12], 3.96 µM (active) and 2.52 µM (active) and 4.36 µM (active). Besides, the Potency in test [13] was 17.7 µM (active) and 22.4 µM (active) and 27.5 µM (active); in [14], 13.7 µM (active) and 13.8 µM (active); in test [15] it was 4.98 µM (active) and 7.96 µM (active) and 12.3 µM (active). Moreover, in [5], the max activation is -23.3% (inactive). Moreover, the outcome in [6] was inactive.
With `CCCCCCCCn1cc[n+](C)c1`, the Potency entry in test [1], in test [3], in test [16], in [12], in test [13] and in test [15] was “inactive” throughout. Further, the Potency in [2] is 54.1 µM (active) and 49 µM (active) and 55 µM (active); in test [4], 13.6 µM (active) and 21.7 µM (active) and 17.4 µM (active); in [10], 5.68 µM (active) [middle of 4 runs]; in test [11], 39.9 µM (active) and inactive; in test [14] it was 17.3 µM (active) and 21.9 µM (active) and 22.1 µM (active).
Consider `CCCCCCCCCCCC(=O)O`, for which the Potency result in [1], in [2], in test [3], in test [16], in test [4] and in test [8] was “inactive” each time. Further, the Potency entry in test [9], in test [10], in test [13], in test [14] and in test [15] was “inactive” throughout. For the same compound, the Potency in test [11] is 79.9 µM (active) and inactive; in test [12], 102 µM (active).

Source of the values: PubChem BioAssay (Tox21).
